# Data from the supplement of paper PMC7726561.
# Whole data set: some 1,400 sequences, median “thermal melting temperature (Tm) of peptide-HLA complex” near 60, cut for the lowest 2% near 45. This excerpt belongs to a sample that is enriched for the lowest values.
# B1: unnamed (peptide)
# chain: VPNWHRDLV
# B2: unnamed (peptide)
# chain: KPMPSLPQL
# B3: unnamed (peptide)
# chain: VPRAILVDL
# B4: unnamed (peptide)
# chain: NPRQPLPASGL
# B5: unnamed (peptide)
# chain: SPRPPAEGF
# B6: unnamed (peptide)
# chain: RPNGTKVAVL
# B7: unnamed (peptide)
# chain: RPKTPPVVI
# B8: unnamed (peptide)
# chain: FPIPAAEVDRL
# B9: unnamed (peptide)
# chain: RPAANPIQFTL
# B10: unnamed (peptide)
# chain: IPRSITVLV
# B11: unnamed (peptide)
# chain: MPHVPITTL
# B12: unnamed (peptide)
# chain: LPQYRLISI
# B13: unnamed (peptide)
# chain: YPARYRPTAL
# B14: unnamed (peptide)
# chain: QPRLFTMDL
# B15: unnamed (peptide)
# chain: SPKSPTAAL
# B16: unnamed (peptide)
# chain: VPQESRFNL
# B17: unnamed (peptide)
# chain: LPRSINTDTL
# B18: unnamed (peptide)
# chain: KPKFILSVL
# B19: unnamed (peptide)
# chain: YPRPLLIAF
# B20: unnamed (peptide)
# chain: LPELKSTL
# B21: unnamed (peptide)
# chain: SPSFPRPSL
# B22: unnamed (peptide)
# chain: IPDVKGAVL
# B23: unnamed (peptide)
# chain: SPAPPLLHV
# B24: unnamed (peptide)
# chain: KPYAHILSV
# B25: unnamed (peptide)
# chain: SPAPRTAL
# B26: unnamed (peptide)
# chain: FPKNIFAEL
# B27: unnamed (peptide)
# chain: RPASGSPFQL
# B28: unnamed (peptide)
# chain: SPYPGLRLISL
# B29: unnamed (peptide)
# chain: MPYSNGRPAL
# B30: unnamed (peptide)
# chain: HPRSPNVLSV
# B31: unnamed (peptide)
# chain: AVDPNRAVPL
# B32: unnamed (peptide)
# chain: GPHVPFTVF
# B33: unnamed (peptide)
# chain: GPRSAQVAQSL
# B34: unnamed (peptide)
# chain: SPRALTQPLGL
# B35: unnamed (peptide)
# chain: RPTEGVQAL
# B36: unnamed (peptide)
# chain: VIAPVRAVL
# B37: unnamed (peptide)
# chain: VARPLSTAL
# B38: unnamed (peptide)
# chain: HPVVSSVPL
# B39: unnamed (peptide)
# chain: RPYGVGLLI
# B40: unnamed (peptide)
# chain: IPSIRNGIL
# B41: unnamed (peptide)
# chain: SPRTPVSPVKF
# B42: unnamed (peptide)
# chain: SPRAPVSPLKF
# B43: unnamed (peptide)
# chain: WPHPPGPFL
# B44: unnamed (peptide)
# chain: SPIYISRII
# B45: unnamed (peptide)
# chain: RPFERTITM
# B46: unnamed (peptide)
# chain: QPATPGLGM
# B47: unnamed (peptide)
# chain: APSGTRVVQVL
# B48: unnamed (peptide)
# chain: KPRPIIPML
# B49: unnamed (peptide)
# chain: IPTKKSQVF
# B50: unnamed (peptide)
# chain: YPFFRGVTI
# B51: unnamed (peptide)
# chain: HPRAPVLL
# B52: unnamed (peptide)
# chain: TPEEVRLPL
# B53: unnamed (peptide)
# chain: RPTGGVGAV
# B54: unnamed (peptide)
# chain: SPANLPAVL
# B55: unnamed (peptide)
# chain: FPRAPSTSDSV
# B56: unnamed (peptide)
# chain: TPLGTRSGL
# Molecular target: HLA-B*07:02
# Test: thermal melting temperature (Tm) of peptide-HLA complex; higher = more thermostable pHLA complex
# Conditions: C1R-B*07:02
# 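Also: lysates heated 10 min at 37–73 °C, complexes pulled down with pan-HLA I antibody, peptide signal by DIA-MS relative to 37 °C, Tm where half the complex is unfolded.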
row,Sequence,thermal melting temperature [°C]
1,B10,62.4
2,B21,61.4
3,B36,59.2
4,B2,44.9
5,B16,57.1
6,B25,57.4
7,B43,62.3
8,B28,62.1
9,B37,59.6
10,B49,58.9
11,B9,59.8
12,B29,58.2
13,B1,58.3
14,B20,60.8
15,B19,62
16,B53,54.3
17,B15,60.1
18,B45,56.5
19,B50,61.8

row,Sequence,thermal melting temperature [°C]
1,B56,55.6
2,B8,62.2
3,B40,62.8
4,B39,59
5,B46,57
6,B3,62.4
7,B44,58.8
8,B4,58.3
9,B34,61.2
10,B17,58.5
11,B52,62.1
12,B13,58.2
13,B48,60.7
14,B5,55.8
15,B24,55.5
16,B35,54.3
17,B26,62.8
18,B54,62.6
19,B41,59.3

row,Sequence,thermal melting temperature [°C]
1,B23,60.8
2,B30,57.6
3,B32,62.3
4,B14,60.2
5,B38,57.8
6,B27,52.6
7,B55,57.1
8,B42,59.5
9,B47,41.4
10,B22,58.7
11,B11,61.3
12,B7,59.6
13,B6,60.1
14,B51,59.5
15,B31,60.5
16,B12,61.3
17,B33,40.4
18,B18,62.7
